# Measurements as given in PubChem BioAssay (EPA / NIEHS).
# The source made the active and inactive calls. How the source made its calls: active means hit-call score of the fitted dose curve at least 0.9, where 1 is the maximum; inactive means score below 0.9.
# Target: Myc proto-oncogene protein (Homo sapiens) (UniProt P01106)
# Assay: ATG_Myc_CIS: Attagene CIS-FACTORIAL HepG2 Assay for human Myelocytomatosis (Myc) Proto-Oncogene Transcription Factor (AID 2282990)
# Settings: HepG2, Attagene cis-reporter transcription factor activity; actives raise or lower the signal
# Description: ATG_CIS is a cell-based, multiplexed-readout assay that uses HepG2, a human liver cell line, with measurements taken at 24 hours after chemical dosing in a 24-well plate.ATG_Myc_CIS is one of 52 assay component(s) measured or calculated from the ATG_CIS assay. It is designed to make measurements of mRNA induction, a form of inducible reporter, as detected with fluorescence intensity signals by Reverse transcription polymerase chain reaction (RT-PCR) and Capillary electrophoresis technology.Data from the assay component ATG_Myc_CIS was analyzed into 1 assay endpoint. This assay endpoint, ATG_Myc_CIS, was analyzed with bidirectional fitting relative to DMSO as the negative control and baseline of activity. Using a type of inducible reporter, measures of mRNA for gain or loss-of-signal activity can be used to understand the reporter gene at the transcription factor-level as they relate to the gene MYC. Furthermore, this assay endpoint can be referred to as a primary readout, because this assay has produced multiple assay endpoints where this one serves a reporter gene function. To generalize the intended target to other relatable targets, this assay endpoint is annotated to the dna binding intended target family, where the subfamily is basic helix-loop-helix leucine zipper.
# Human liver HepG2 cells are transiently transfected with multiple reporter transcription units (MRTUs) in 6-well plates using FuGene 6 reagent (Roche; 3 ml FuGene/1 mg DNA). The MRTU constructs are regulated by a cis-regulating element (promoter). […] A major difference between the CIS and TRANS system is that in CIS activities of endogenous TFs are measured, whereas the TRANS assay evaluates changes in activities of exogenous, chimeric NR-Gal4 proteins. […] At the end of 24 hour incubation, total RNA was isolated using TriZol reagent (Invitrogen). The isolated RNA is then reverse-transcribed using oligo(dT) primer and Mo-MLV reverse transcriptase (Invitrogen) with DNAse I (Ambion) treatment for 30 min. The one-tenth of the produced cDNA was amplified by PCR using Taq DNA polymerase (Invitrogen) and two reporter sequence-specific primers. The PCR products were fluorescently labeled by primer extension with 6-arboxyfluorescein (6-FAM) 5'-labeled reporter sequence-specific primer (2 min at 95 C, 20 s at 68 C and 10 min at 72 C) and these products were digested with 5U of HpaI (New England Biolabs) for 2h at 37 C. The fragments were purified using Qiaquick PCR columns (Qiagen), analyzed on an ABI 3130xL genetic analyzer (Applied Biosystems) with peak positions identified by using a set of X-rhodamine (ROX)-labeled MapMarker1000 molecular weight standards (BioVentures). The raw capillary electrophoresis data was processed using Attagraph software (Attagene).
# Chain of Myc proto-oncogene protein (Homo sapiens) (P01106 whole entry, looked up): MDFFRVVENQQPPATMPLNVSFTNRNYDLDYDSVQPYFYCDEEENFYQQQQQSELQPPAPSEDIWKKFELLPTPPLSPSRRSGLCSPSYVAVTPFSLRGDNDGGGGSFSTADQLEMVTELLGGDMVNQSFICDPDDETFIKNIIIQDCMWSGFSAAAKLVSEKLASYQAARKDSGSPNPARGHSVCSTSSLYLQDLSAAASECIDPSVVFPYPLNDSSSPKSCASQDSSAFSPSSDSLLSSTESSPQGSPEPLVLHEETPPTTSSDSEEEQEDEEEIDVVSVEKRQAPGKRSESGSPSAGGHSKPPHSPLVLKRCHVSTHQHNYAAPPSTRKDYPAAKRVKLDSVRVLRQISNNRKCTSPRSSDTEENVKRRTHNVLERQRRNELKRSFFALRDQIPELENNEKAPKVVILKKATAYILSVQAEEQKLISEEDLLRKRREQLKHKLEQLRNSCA
Structure (SMILES),outcome,AC50
CC1=C(CC=O)C(C)(C)CCC1,inactive,
CCOc1ccc2c(c1)C(C)CC(C)(C)N2 (stereo not given),inactive,
C=C1CC[C@H]2C[C@@H]1C2(C)C,inactive,
CCC(C)(CCC(C)C)C(=O)O (stereo not given),inactive,
CC(C)CC(=O)CC(C)CC(C)C (stereo not given),inactive,
Cc1ccccc1S(=O)(=O)O,inactive,
OCCOCCOCCOCCOCCO,inactive,
Oc1ccc(Cl)cc1C1CCCC1,,16.6 µM (active)
C/C=C(\C)C(=O)OCC/C=C\CC,inactive,
C=CN1CCCCCC1=O,inactive,
NC(=O)c1ccc(N)cc1,inactive,
C=C(C)C(=O)OCCCCCC,inactive,
CNC(=C[N+](=O)[O-])NCCSCc1csc(CN(C)C)n1,inactive,
CCC(C)=NO,inactive,
CCCCOC(=O)COc1ccc(Cl)cc1Cl,inactive,
CN(C)N=Nc1ccccc1,inactive,
Nc1nnc(-c2ccc([N+](=O)[O-])o2)o1,,12 µM (active)
O=C(O)/C=C\C(=O)O,inactive,
CCCCC(CC)COC(=O)CS (stereo not given),inactive,
CN(C)CCC(c1ccc(Cl)cc1)c1ccccn1 (stereo not given),inactive,

Structure (SMILES),outcome,AC50
CCC(C)NC(N)=O (stereo not given),inactive,
CC(C)CC(=O)CC(C)C,inactive,
CCCCCCC(O)CCCCCCCCCCC(=O)OC (stereo not given),inactive,
Cc1cc(O)cc(C)c1Cl,inactive,
CN(C)CCCN1c2ccccc2CCc2ccc(Cl)cc21,inactive,
CCO[Si](CCCN)(OCC)OCC,inactive,
NC(=O)c1ccc([N+](=O)[O-])cc1Cl,inactive,
C[Si](C)(C)O[Si](C)(C)O[Si](C)(C)C,inactive,
Oc1ccc(Oc2ccccc2)cc1,inactive,
CCCCCCOC(=O)CCCCCCCC(=O)OCCCCCC,inactive,
O=C(OCc1ccccc1)c1ccccc1,inactive,
CC(C)=CCOC(=O)c1ccccc1,inactive,
CC1=NN(c2cc(Cl)c(S(=O)(=O)O)cc2Cl)C(=O)C1N=Nc1ccc(S(=O)(=O)O)cc1 (stereo not given),inactive,
CCc1cc(C(N)=S)ccn1,inactive,
CCCCCCCCCCCCCC,inactive,
CC1(C)S[C@@H]2[C@H](NC(=O)[C@H](N)c3ccccc3)C(=O)N2[C@H]1C(=O)O,inactive,
CCO[Si](OCC)(OCC)c1ccccc1,inactive,
Clc1ccc(Sc2cc(Cl)c(Cl)cc2Cl)cc1,inactive,
CCCCCCCC#N,inactive,
COc1c2occc2cc2ccc(=O)oc12,inactive,
